Bioassay records from PubChem.
In the library only some 0.79% were active in any assay of this set; here they are far more common.
Calb biofilm kill: kills Candida albicans biofilms; C. albicans biofilm + clotrimazole, Alamar Blue; inhibition, % at 6 µM; hit rate 0.14% among 85,000;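 active means inhibition above 20%; inactive means inhibition below 20%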;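 further: preformed 24 hr biofilms exposed to compound for 48 hr; 0% = biofilm without compound and 100% = blank killed by clotrimazole plus chlorhexidine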
LYP act: LYP (human) phosphatase activation; Q9Y2R2; recombinant LYP, DiFMUP fluorescence; 0 = plate median, 100 = signal doubled; activation, % at 2 µM; hit rate 0.11% among 96,000;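 active means activation at 2 µM above a set limit, the mean plus 5 SD, cut at about 37% in these data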
Target sequence (Q9Y2R2 whole entry, looked up): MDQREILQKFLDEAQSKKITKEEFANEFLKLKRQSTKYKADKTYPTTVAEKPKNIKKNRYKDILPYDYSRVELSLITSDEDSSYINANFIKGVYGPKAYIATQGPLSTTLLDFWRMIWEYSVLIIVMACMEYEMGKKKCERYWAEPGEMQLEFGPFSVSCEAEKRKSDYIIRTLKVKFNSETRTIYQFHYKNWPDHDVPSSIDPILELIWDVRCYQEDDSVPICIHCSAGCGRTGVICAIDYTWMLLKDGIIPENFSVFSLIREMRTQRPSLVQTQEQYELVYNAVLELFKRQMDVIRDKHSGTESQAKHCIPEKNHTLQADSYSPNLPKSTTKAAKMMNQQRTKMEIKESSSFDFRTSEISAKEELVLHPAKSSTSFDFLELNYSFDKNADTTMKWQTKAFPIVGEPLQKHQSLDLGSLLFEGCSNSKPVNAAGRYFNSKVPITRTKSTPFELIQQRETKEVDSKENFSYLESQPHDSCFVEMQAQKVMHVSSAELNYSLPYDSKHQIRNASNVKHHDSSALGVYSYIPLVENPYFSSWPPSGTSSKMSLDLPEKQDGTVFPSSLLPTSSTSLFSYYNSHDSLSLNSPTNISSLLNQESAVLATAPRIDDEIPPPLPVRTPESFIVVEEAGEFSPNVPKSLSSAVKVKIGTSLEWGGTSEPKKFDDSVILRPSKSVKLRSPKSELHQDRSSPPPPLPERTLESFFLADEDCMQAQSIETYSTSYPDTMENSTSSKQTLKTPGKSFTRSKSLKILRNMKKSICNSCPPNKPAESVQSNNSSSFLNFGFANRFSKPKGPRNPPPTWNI
LYP inh 2: blocks human PTPN22 phosphatase activity; Q9Y2R2; recombinant LYP catalytic domain, DiFMUP fluorescence; inhibition, % at 2 µM; hit rate 0.21% among 96,000; AID 640;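 active means inhibition at 2 µM at or above a set limit, the screen mean plus 3 SD, cut at about 24% in these data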;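 further: 0% = DMSO with enzyme and 100% = enzyme fully blocked by orthovanadate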
sEH inh: inhibitors of human soluble epoxide hydrolase; recombinant human sEH enzymatic activity assay; hit rate 0.34% among 91,000; inhibition, % at 2 µM; in the data active means inhibition above about 80%
sEH activator: soluble epoxide hydrolase (human) activation; purified human sEH enzymatic activity, activator screen; activation, % at 2 µM; hit rate 0.04% among 91,000; AID 717; in the data active means activation above about 37%
BAP1 inh: inhibitors of human BAP1 deubiquitinase; recombinant BAP1, Ub-AMC hydrolysis fluorescence kinetic; active compounds read low; calls only at 20 µM; hit rate 0.48% among 72,000; AID 436;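 active means activity remaining at or below 50% of control, provided the compound also passes the data quality filters; inactive means the rest, including low values that fail the filters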;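 further: 100% = DMSO wells rate and 0% = substrate alone blank rate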
Active calls of the source: *; i = inactive; x = no result shown; + = active, no number; ! = repeats disagree.

SMILES | Calb biofilm kill | LYP act | LYP inh 2 | sEH inh | sEH activator | BAP1 inh
COc1cccc(NC(=O)C2CCN(c3ncccn3)CC2)c1 | 5 | -3 | -2 | 21 | -20 | i
Cc1ccc(C(=O)NNC(=O)CSc2nnc3c(n2)[nH]c2ccc(F)cc23)cc1 | x | -28 | 30* | 4 | -5 | x
COc1ccc2[nH]c3nc(SCC(=O)NNC(=O)c4ccc(OC)c(OC)c4)nnc3c2c1 | x | -12 | 14 | 10 | -8 | x
Nc1c(C(O)(C(F)(F)F)C(F)(F)F)ccc2ccccc12 | 4 | -6 | 3 | x | x | +
O=c1[nH]c2cc(Cl)c(Cl)cc2[nH]c1=O | x | x | x | x | x | +
CSc1cccc(NC(=O)Nc2ccc(Cl)cc2)c1 | 8 | 18 | -15 | 82* | -82 | x
CCn1cc(C(=O)O)c(=O)c2cc(F)c(N3CCN(C(=O)Nc4ccccc4)CC3)cc21 | 11 | -8 | 11 | 6 | -8 | i
O=C(NCc1ccccc1)C1CCN(C(=O)NCc2ccccc2)CC1 | 7 | x | x | x | x | i
CC(C)C(C(=O)O)N1C(=O)/C(=C/C=C/c2ccco2)SC1=S (stereo not drawn) | x | -25 | 29* | 6 | -5 | x
O=C(NCCc1ccc(Cl)cc1)C1CCCN(S(=O)(=O)c2cnc[nH]2)C1 (stereo not drawn) | 25* | -6 | 3 | x | x | i
CCOC(=O)c1cnc(SCC(=O)Nc2cc(OC)cc(OC)c2)nc1N | 6 | 11 | -10 | -13 | 11 | i
CCOC(=O)c1sc(NC(=O)C(CC)Sc2nc3ccccc3[nH]2)nc1C (stereo not drawn) | 4 | -24 | 25* | 5 | -3 | x
COc1ccccc1-c1cnnc(N/N=C/c2ccc(-c3cccc(Br)c3)o2)n1 | 1 | -31 | 31* | 6 | -3 | x
Cc1ccc(Oc2ccccc2)c(NC(=O)c2ccccc2)c1 | x | x | x | x | x | i
COc1ccccc1-c1coc2cc(OCc3ccccc3Cl)ccc2c1=O | x | x | x | x | x | i
Cc1ccc(NC(=S)NCCN2CCOCC2)cc1C | x | -17 | 20 | -35 | 38* | x
COC(=O)c1ccc(NC(=O)CSc2nnc(-c3ccncc3)n2N)cc1 | 4 | -8 | 6 | 4 | -2 | x
C=CCNC(=S)NNC(=O)c1cccn(Cc2cccc(Cl)c2)c1=O | x | -55 | 56* | -7 | 4 | x
O=C1CCCc2c1[nH]c1ccc(OCc3ccccc3)cc21 | x | x | x | x | x | i
COc1cccc(/C=N/NC(=O)c2ccc(-c3ccccc3)cc2)c1O | x | -27 | 28* | -2 | 2 | x
Cc1ccc(COc2ccc3c(C)cc(=O)oc3c2)cc1 | x | x | x | x | x | i
CCC(C)c1ccc(NC(=O)C2CCN(c3ncccn3)CC2)cc1 (stereo not drawn) | 6 | -4 | 5 | 99* | -99 | x
COc1ccc(OC)c(-c2nnc(NC(=O)C(C)Sc3nncn3C)s2)c1 (stereo not drawn) | 23* | 4 | -8 | -4 | 7 | i
COC(=O)c1sccc1NC(=O)CSc1nnnn1-c1ccccc1C | 27* | 22 | -22 | 18 | -18 | x
CCOC(=O)c1sc(NC(C)=O)cc1C | 10 | x | x | x | x | i
SMILES | Calb biofilm kill | LYP act | LYP inh 2 | sEH inh | sEH activator | BAP1 inh
Cc1ccc(CSc2nnc(-c3ccccc3N)c(=O)[nH]2)cc1 | 2 | -30 | 29* | -5 | 3 | x
CC(=O)c1c(C)[nH]c(C(=O)N2c3ccccc3CC2C)c1C (stereo not drawn) | 27* | -2 | 0 | 4 | -4 | i
CCOC(=O)C1CCN(C(=O)c2c(OC)cccc2OC)CC1 | x | x | x | x | x | i
COCCNC(=O)C1CCC(Cn2c(=S)[nH]c3ccccc3c2=O)CC1 (stereo not drawn) | 0 | -9 | 4 | 58 | -58 | i
CCCCCCCCCCCCCCSCC(=O)O | x | x | x | x | x | +
COc1ccc(C(=O)C(=O)c2ccc(OC)cc2)cc1 | x | x | x | x | x | i
O=C(CSc1cn(CCNC(=O)c2cccs2)c2ccccc12)NCC1CCCO1 (stereo not drawn) | 33* | x | x | x | x | i
Cc1nnc(N(Cc2ccco2)C(=O)c2ccc(C#N)cc2)s1 | 7 | -27 | 27* | 7 | -4 | x
O=C(NCC1CCCO1)c1ccc(S(=O)(=O)N2CCC(c3nc4ccc(Cl)cc4[nH]3)CC2)cc1 (stereo not drawn) | 4 | 6 | -6 | 81* | -81 | x
CCn1c(C(=O)N2CCCC(C(=O)NCCCc3ccccc3)C2)cc2sccc21 (stereo not drawn) | 8 | -3 | 6 | 94* | -94 | i
CC(C)Cn1cnc2c(c(-c3ccccc3)c(-c3ccccc3)n2Cc2ccco2)c1=N | 11 | 4 | -6 | 13 | -12 | x
COc1cc(C)c(S(=O)(=O)NCc2ccc3c(c2)OCO3)cc1C | 27* | 5 | -8 | x | x | i
CC(/C=N/n1c(C2CCCCC2)n[nH]c1=S)=C\c1ccccc1 | x | -23 | 26* | 8 | -10 | x
Cc1ccc(NC(=O)C2CCN(C(=O)NC3CCCCC3)CC2)cc1Cl | 0 | 9 | -8 | 27 | -28 | i
Cc1nn(-c2ccccc2)c(Cl)c1/C=N/Nc1ccc(S(=O)(=O)Nc2ccccc2C(=O)O)cc1[N+](=O)[O-] | 2 | -22 | 24* | -3 | 6 | x
CCOC(=O)C1=C(C)NC(C)=C(C(=O)OC)C1c1cccc(Cl)c1Cl (stereo not drawn) | 10 | x | x | x | x | +!
CCc1cccc(NC(=O)C2CCCC2)c1 | 10 | 2 | 1 | -4 | 6 | i
NC(=O)c1ccccc1NC(=O)NC1CCCCC1 | 7 | 4 | -2 | 6 | -6 | x
COc1ccc(-c2csc(NC(=O)c3ccc(Br)s3)n2)cc1OC | x | x | x | x | x | i
COc1ccc(N=Cc2cc(Cc3ccccc3)cc(Br)c2O)cc1OC | x | x | x | x | x | i
CCCOC(=O)c1ccc(NC(=O)COc2cc(C)c(Cl)c(C)c2)cc1 | x | x | x | x | x | i
CCOC(=O)c1sc(NC(=O)C(CC)Sc2nnc3c4ccccc4n(C(C)C)c3n2)nc1C (stereo not drawn) | x | -7 | 4 | x | x | x
COc1ccc2cc(CN(CCc3ccccc3)Cc3nnnn3Cc3ccco3)c(=O)[nH]c2c1 | 7 | 0 | 1 | 4 | -7 | x
CCNC(=O)COc1cc(C)c(Cl)c(C)c1 | -1 | -25 | 25* | -7 | 5 | x
O=C(NC(C(=O)N/N=C/c1c2ccccc2cc2ccccc12)c1n[nH]c(=O)c2ccccc12)c1ccccc1 (stereo not drawn) | 4 | -18 | 20 | 2 | -5 | x
SMILES | Calb biofilm kill | LYP act | LYP inh 2 | sEH inh | sEH activator | BAP1 inh
CC(C)(C)SCCNC(=O)c1ccc(Cl)c(S(=O)(=O)N2CCOCC2)c1 | 10 | 3 | -7 | 86* | -86 | x
CN(C)c1ccc(O)c2c1CC1CC3[C@@H](N(C)C)C(=O)C(C(N)=O)=C(O)[C@]3(O)C(=O)C1=C2O (stereo partly drawn) | 25* | x | x | x | x | i
Nc1c(C(=O)NCc2ccco2)c2nc3ccccc3nc2n1CCc1ccccc1F | 4 | -25 | 25* | 8 | -11 | x
CCCCNc1cc(C(=O)O)cc(S(N)(=O)=O)c1Oc1ccccc1 | 6 | x | x | x | x | x
CC(CCc1ccccc1)NC(=O)C(Cc1ccccc1)NS(=O)(=O)c1cccs1 (stereo not drawn) | 33* | 3 | -4 | -24 | 20 | x
NS(=O)(=O)c1ccc(CNC(=O)/C=C/c2c(Cl)cccc2Cl)cc1 | x | 6 | -1 | 92* | -92 | x
COC(=O)c1ccc(-n2nnnc2SCC(=O)Nc2ccccc2C(=O)OC)cc1 | x | 2 | 2 | -8 | 11 | x
CCc1ccccc1NC(=O)c1c(NC(=O)C(C)(C)C)sc2c1CCCC2 | x | x | x | x | x | i
Cc1ccc(NC(=O)NCCCc2ccccc2)cc1 | x | -2 | 4 | 83* | -83 | x
